PubChem BioAssay (NCATS)
“And” between values parts separate entries of the source, which are not always exact repeats. Equal values may be shown once. Results filed as inconclusive are left out. The source made the active and inactive calls. Unless noted, the call rests on the fitted dose curve; in most records, active means well fitted curve in the direction sought with a large enough effect; inconclusive means small, poorly fitted or top-dose-only effect, or another doubt; inactive means no such curve, though single readings can be large; an effect the other way counts as inactive or inconclusive.

Experiments:
[1] = Cell Viability - LYMP2-001 (AID 921);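 further: series mostly up to about 92 µM; 0% = DMSO only and full inhibition = tetraoctylammonium bromide control wells; nearly all actives have a fitted effect of over 70% in size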
Outline: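 Human lymphoblastoid LYMP2-001 cells, 2500 per well, in complete medium, treated 24 h at 37 C. Viability from cellular ATP by CellTiter-Glo luminescence; AC50 from Hill-equation fits of qHTS concentration-response.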

[2] = MultiTox-Fluor Cytotoxicity Assay - LYMP1-002 - Dead Cells (AID 960);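 further: 0% = DMSO and 100% = tetraoctylammonium bromide; nearly all actives have a fitted effect of over 60% in size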
Outline: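 Human lymphoblastoid cells (LYMP1-002), 2500/well in complete medium, were exposed to compounds for 16 hr at 37 C. Dead-cell protease activity was read as bis-AAF-R110 fluorescence (Ex/Em 485/520), normalized to DMSO and 15 uM tetraoctylammonium bromide; AC50 from Hill fits.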

[3] = Cell Viability - LYMP1-003 - Assay at 24 hr (AID 963);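 further: plate controls were DMSO only for no effect and tetraoctylammonium bromide positive control for full effect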
Outline: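 Human lymphoblastoid LYMP1-003 cells (2500/well) were rested 5 hr at 37 C, then exposed to compounds in complete medium for 24 hr at 37 C. Cellular ATP was quantified by CellTiter-Glo luminescence, and AC50 values came from Hill fits of concentration-response data.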

[4] = target: Estrogen receptor (Homo sapiens) (UniProt P03372); experiment: qHTS assay for small molecule antagonists of estrogen receptor alpha signaling (AID 588513; active means well fitted curve in the direction sought with a large enough effect in the signal ratio, with a control signal flat, not every such curve was filed as active; the % refers to the signal ratio; further: on the % scale 0 is the no-effect control and ±100 the full control effect)
Chain of Estrogen receptor (Homo sapiens) (P03372 whole entry, looked up): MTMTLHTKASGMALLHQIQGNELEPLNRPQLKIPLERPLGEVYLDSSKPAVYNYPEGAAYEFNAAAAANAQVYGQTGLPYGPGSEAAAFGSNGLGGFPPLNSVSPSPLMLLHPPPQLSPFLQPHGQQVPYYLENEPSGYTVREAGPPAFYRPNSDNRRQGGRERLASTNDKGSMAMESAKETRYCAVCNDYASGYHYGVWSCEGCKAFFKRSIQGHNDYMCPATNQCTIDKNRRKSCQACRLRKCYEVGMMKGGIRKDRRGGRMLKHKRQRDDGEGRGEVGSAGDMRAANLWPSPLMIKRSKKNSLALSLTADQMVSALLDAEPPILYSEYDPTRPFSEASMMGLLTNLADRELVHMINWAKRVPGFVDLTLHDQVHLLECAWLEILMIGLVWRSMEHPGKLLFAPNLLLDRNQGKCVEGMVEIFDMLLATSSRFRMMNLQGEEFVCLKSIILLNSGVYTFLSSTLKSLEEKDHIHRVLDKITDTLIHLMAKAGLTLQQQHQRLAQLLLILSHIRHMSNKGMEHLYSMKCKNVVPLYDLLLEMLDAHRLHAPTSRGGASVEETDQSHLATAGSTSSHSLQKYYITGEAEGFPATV
Outline: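 ER-alpha-UAS-bla GripTite HEK 293 cells in 2% charcoal/dextran-treated FBS medium; compounds titrated (1:2, duplicate), then stimulated with 0.5 nM 17-beta-estradiol for 18 h at 37C. CCF4 beta-lactamase fluorescence; Hill-fit IC50 and efficacy.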

[5] = target: Estrogen receptor (Homo sapiens) (UniProt P03372); experiment: qHTS assay for small molecule agonists of estrogen receptor alpha signaling (AID 588514; calls by dose curve;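 further: 0% = vehicle only and 100% = reference agonist; nearly all actives have a fitted effect of over 70% in size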)
Outline: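 ER-alpha-UAS-bla GripTite HEK 293 cells in medium with 2% charcoal/dextran-treated FBS were treated with compound titrations at 37 C for 18 hrs; beta-lactamase reporter read by CCF4 fluorescence after 2 hrs at RT.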

[6] = target: Peroxisome proliferator-activated receptor gamma (Homo sapiens) (UniProt P37231); experiment: qHTS assay for small molecule agonists of peroxisome proliferator-activated receptor gamma signaling (AID 588536; active means well fitted curve in the direction sought with a large enough effect in the signal ratio, with a control signal flat, not every such curve was filed as active; the % refers to the signal ratio;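 further: 0% = DMSO basal wells and 100% = rosiglitazone at 2 µM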)
Chain of Peroxisome proliferator-activated receptor gamma (Homo sapiens) (P37231 whole entry, looked up): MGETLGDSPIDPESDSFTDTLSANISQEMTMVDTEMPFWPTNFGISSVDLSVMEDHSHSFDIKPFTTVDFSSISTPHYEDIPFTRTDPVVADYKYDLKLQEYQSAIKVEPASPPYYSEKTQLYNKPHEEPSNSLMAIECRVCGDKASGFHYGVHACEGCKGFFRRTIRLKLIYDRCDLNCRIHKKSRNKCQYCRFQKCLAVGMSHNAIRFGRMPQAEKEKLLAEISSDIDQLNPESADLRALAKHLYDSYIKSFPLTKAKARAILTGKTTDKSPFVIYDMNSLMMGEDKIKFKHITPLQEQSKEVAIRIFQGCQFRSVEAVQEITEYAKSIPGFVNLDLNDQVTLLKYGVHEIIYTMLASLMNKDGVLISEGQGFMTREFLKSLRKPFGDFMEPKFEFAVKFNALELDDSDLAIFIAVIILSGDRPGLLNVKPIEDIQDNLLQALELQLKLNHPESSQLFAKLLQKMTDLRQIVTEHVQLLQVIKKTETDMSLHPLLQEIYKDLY
Outline: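 HEK293 UAS-bla reporter line, 1% charcoal/dextran FBS; titration, 16 h, 37 C; CCF4 loading 2 h RT; fluorescence 460/530 nm. Normalized to rosiglitazone 2 uM = 100%, DMSO = 0%.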

[7] = target: Peroxisome proliferator-activated receptor gamma (Homo sapiens) (UniProt P37231); experiment: qHTS assay for small molecule antagonists of peroxisome proliferator-activated receptor gamma signaling (AID 588537; active means well fitted inhibition curve with a large enough effect in the signal ratio, with a control signal flat, not every such curve was filed as active; the % refers to the signal ratio;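 further: reporter cells co-stimulated with 50 nM rosiglitazone agonist during compound treatment; % of control where 0% means no effect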)
Outline: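 Step one: plate 3000 HEK293 UAS-bla cells per well in medium with 1% stripped serum and hold 6-6.5 h at 37 C. Step two: add compound and 50 nM agonist for 16 h. Step three: CCF4 loading, fluorescence read.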

[8] = target: Thyroid hormone receptor beta (Homo sapiens) (UniProt P10828); experiment: qHTS assay for small molecule agonists of thyroid hormone receptor beta signaling (AID 588545; calls by dose curve)
Chain of Thyroid hormone receptor beta (Homo sapiens) (P10828 whole entry, looked up): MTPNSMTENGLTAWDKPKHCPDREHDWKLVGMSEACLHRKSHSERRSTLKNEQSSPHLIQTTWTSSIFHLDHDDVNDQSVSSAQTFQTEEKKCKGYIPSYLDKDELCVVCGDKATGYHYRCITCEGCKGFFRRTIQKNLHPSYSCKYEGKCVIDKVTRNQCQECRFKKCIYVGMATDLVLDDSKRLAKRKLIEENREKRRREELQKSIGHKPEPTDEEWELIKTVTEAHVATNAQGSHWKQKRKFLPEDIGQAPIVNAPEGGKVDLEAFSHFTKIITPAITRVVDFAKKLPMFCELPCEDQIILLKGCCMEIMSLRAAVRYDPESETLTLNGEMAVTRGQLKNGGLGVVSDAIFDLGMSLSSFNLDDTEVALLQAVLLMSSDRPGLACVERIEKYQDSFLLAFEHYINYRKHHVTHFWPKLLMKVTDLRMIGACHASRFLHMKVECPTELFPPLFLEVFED
Outline: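 Agonist activity was read as beta-lactamase CCF4 fluorescence (405 ex, 460/530 em), scaled between DMSO (0%) and 10 nM T3 (100%), then Hill-fitted for EC50 and efficacy. HEK 293 TR-UAS-bla cells in 2% charcoal/dextran FBS medium were exposed 18 h at 37 C.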

[9] = target: Thyroid hormone receptor beta (Homo sapiens) (UniProt P10828); experiment: qHTS assay for small molecule antagonists of thyroid hormone receptor beta signaling (AID 588547; active means well fitted inhibition curve with a large enough effect in the signal ratio, with a control signal flat, not every such curve was filed as active; the % refers to the signal ratio;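 further: cells stimulated with 0.4 nM T3 agonist during compound exposure; series mostly up to about 77 µM; on the % scale 0 is the no-effect control and ±100 the full control effect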); conditions: TR-UAS-bla HEK293, beta-lactamase ratio, antagonist mode, 18 h
Outline: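 TR-UAS-bla GripTite HEK293 cells in 2% charcoal/dextran FBS medium; compounds 0.59 nM to 92 uM with T3 at 0.4nM final, 18 h at 37 C. Beta-lactamase read by CCF4 fluorescence (460/530 nm); Hill fits gave IC50 and efficacy.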

[10] = target: Voltage-gated inwardly rectifying potassium channel KCNH2 (Homo sapiens) (UniProt Q12809); experiment: qHTS Assay for Small Molecule Inhibitors of the Human hERG Channel Activity (AID 588834);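 further: top concentration of the series differs between compounds; on the % scale 0 is the no-effect control and ±100 the full control effect; lower thallium flux fluorescence means stronger hERG block; nearly all actives have a fitted effect of over 50% in size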
Chain of Voltage-gated inwardly rectifying potassium channel KCNH2 (Homo sapiens) (Q12809 whole entry, looked up): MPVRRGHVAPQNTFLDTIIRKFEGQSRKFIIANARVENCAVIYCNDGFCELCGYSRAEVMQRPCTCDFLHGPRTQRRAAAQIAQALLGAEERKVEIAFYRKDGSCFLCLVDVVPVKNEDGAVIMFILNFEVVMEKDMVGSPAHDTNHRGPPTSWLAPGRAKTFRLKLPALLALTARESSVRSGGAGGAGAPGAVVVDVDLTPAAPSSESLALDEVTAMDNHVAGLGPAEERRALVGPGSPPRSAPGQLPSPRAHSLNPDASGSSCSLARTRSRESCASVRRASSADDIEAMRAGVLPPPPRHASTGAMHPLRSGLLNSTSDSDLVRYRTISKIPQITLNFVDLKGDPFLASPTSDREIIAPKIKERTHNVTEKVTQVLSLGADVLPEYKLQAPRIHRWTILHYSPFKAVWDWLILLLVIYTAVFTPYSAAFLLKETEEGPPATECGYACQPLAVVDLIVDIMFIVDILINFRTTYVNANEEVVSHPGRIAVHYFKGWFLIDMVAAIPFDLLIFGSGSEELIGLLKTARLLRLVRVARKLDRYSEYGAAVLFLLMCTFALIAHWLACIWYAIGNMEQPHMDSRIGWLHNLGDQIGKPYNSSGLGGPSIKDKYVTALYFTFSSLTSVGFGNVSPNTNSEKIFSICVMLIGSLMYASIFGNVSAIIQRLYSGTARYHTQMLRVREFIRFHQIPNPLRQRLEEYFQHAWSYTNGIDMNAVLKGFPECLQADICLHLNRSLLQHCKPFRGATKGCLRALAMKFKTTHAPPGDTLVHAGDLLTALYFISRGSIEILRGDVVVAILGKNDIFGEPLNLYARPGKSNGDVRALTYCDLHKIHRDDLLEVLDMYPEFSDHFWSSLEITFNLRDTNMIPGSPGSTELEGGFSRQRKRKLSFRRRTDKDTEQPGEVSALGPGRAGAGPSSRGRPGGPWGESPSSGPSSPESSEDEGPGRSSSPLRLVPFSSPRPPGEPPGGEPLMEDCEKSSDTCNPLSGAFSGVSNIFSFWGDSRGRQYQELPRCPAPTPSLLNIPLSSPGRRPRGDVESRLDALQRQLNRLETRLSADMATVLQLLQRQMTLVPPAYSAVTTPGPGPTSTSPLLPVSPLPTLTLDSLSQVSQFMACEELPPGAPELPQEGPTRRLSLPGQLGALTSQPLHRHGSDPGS
Outline: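 U2OS cells BacMam-transduced with hERG, 2000 cells/well, compound ~10 min at 37 °C before stimulation buffer. FluxOR thallium flux fluorescence read kinetically on FDSS; decrease indicates block; AC50 from Hill fits.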

[11] = qHTS assay for small molecule activators of the p53 signaling pathway (AID 651743; active means well fitted activation curve with a large enough effect in the signal ratio, not every such curve was filed as active; the % refers to the signal ratio; further: series mostly up to about 92 µM; % of control where 0% means no effect); conditions: HCT-116 p53RE-bla, beta-lactamase FRET ratio, 16 h; activation: stronger effect = higher value
Outline: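 HCT-116 p53RE-bla, 4,000 cells/well; 5 h settle; cpd/DMSO 16 h, 37 C; LiveBLAzer B/G 2 h RT; fluorescence intensity.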

[12] = target: Tumor necrosis factor (Homo sapiens) (UniProt P01375); experiment: qHTS assay to identify small molecules that stimulate Tumor Necrosis Factor-alpha (TNF-alpha) secretion (AID 651757; active means well fitted curve in the direction sought with a large enough effect in the signal ratio; the % refers to the signal ratio; further: 0% is about no effect)
Chain of Tumor necrosis factor (Homo sapiens) (P01375 whole entry, looked up): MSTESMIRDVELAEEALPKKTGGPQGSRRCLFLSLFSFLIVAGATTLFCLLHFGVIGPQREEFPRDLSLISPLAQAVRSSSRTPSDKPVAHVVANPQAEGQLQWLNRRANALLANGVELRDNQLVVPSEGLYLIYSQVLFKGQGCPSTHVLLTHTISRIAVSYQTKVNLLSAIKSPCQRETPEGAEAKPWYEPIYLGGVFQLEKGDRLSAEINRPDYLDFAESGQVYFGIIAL
Outline: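 THP-1 cells were exposed to compounds for 17 hrs at 37 C, after which secreted TNF-alpha was measured by homogeneous HTRF (TR-FRET) using cryptate- and XL665-labeled anti-TNF-alpha antibodies, read after 3 hr at room temperature.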

[13] = qHTS assay for small molecule antagonists of the retinoid-related orphan receptor gamma (ROR-gamma) signaling pathway - cell viability counter screen (AID 720652; active means well fitted curve in the direction sought with a large enough effect in the repeat runs; an effect the other way counts as inactive or inconclusive;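 further: CHO reporter cells with doxycycline-induced ROR-gamma expression; series mostly up to about 92 µM; compound exposure lasted 16 hr before ATP read; on the % scale 0 is the no-effect control and ±100 the full control effect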)
Outline: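 Counter screen in CHO cells carrying TET-inducible ROR-gamma and an ROR response element-luciferase reporter; cells plated 5 hr, compound pinned, doxycycline added, then 16 hr at 37 C. Viability read as intracellular ATP by CellTiter-Glo luminescence.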

[14] = qHTS assay for cell viability of the p53RE-bla HCT-116 cell line (AID 743292); further: on the % scale 0 is the no-effect control and ±100 the full control effect; nearly all actives have a fitted effect of over 55% in size
Outline: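 Quantitative high-throughput format: compounds in DMSO were pinned onto p53RE-bla HCT-116 cells (4,000/well) and incubated 16 h at 37 C. Total intracellular ATP, read by CellTiter-Glo luminescence, reflects viable cell number.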

[15] = target: Nuclear receptor subfamily 1 group I member 2 (Rattus norvegicus) (UniProt Q9R1A7); experiment: qHTS assay for small molecule activators of the rat pregnane X receptor (rPXR) signaling pathway (AID 651751; call rule not given here; further: 0% is about no effect); conditions: rPXR reporter cells, luciferase (One-Glo), 24 h
Chain of Nuclear receptor subfamily 1 group I member 2 (Rattus norvegicus) (Q9R1A7 whole entry, looked up): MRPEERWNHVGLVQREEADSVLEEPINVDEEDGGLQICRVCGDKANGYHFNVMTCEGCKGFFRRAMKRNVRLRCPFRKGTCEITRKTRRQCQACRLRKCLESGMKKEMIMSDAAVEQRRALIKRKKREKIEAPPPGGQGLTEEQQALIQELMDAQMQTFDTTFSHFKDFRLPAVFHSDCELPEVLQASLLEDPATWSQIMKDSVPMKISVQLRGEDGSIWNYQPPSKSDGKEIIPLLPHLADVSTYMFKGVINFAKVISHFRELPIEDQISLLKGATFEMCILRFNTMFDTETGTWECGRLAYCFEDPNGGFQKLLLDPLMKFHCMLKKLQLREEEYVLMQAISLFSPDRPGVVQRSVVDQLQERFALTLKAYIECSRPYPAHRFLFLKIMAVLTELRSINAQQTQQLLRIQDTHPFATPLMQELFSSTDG

[16] = target: Ubiquitin carboxyl-terminal hydrolase 1 (Homo sapiens) (UniProt O94782); experiment: Inhibitors of USP1/UAF1: Pilot qHTS (AID 504865);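 further: rhodamine fluorescence freed from ubiquitin-rhodamine substrate followed over time; top concentration of the series differs between compounds; on the % scale 0 is the no-effect control and ±100 the full control effect; nearly all actives have a fitted effect of over 35% in size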
Chain of Ubiquitin carboxyl-terminal hydrolase 1 (Homo sapiens) (O94782 whole entry, looked up): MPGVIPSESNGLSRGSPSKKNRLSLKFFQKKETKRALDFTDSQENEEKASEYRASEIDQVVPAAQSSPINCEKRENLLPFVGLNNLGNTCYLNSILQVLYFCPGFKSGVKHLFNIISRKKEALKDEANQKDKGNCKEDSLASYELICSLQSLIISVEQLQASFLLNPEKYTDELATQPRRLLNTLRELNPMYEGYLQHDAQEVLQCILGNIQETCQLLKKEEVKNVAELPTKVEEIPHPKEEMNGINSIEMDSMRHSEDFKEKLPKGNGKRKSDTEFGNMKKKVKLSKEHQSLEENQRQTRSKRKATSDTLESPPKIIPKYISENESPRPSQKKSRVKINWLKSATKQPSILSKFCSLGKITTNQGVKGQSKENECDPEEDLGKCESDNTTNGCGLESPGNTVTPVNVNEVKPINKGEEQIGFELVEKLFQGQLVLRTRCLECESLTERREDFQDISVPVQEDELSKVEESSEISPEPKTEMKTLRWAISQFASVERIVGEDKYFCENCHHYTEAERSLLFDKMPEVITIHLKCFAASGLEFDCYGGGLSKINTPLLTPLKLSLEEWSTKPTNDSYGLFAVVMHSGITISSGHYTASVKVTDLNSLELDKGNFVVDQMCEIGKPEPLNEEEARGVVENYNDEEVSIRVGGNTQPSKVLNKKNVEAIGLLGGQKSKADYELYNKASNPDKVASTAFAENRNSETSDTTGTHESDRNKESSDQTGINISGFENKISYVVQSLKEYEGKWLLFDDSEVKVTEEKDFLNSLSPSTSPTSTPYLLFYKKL
Outline: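 USP1/UAF1 complex at 1 nM preincubated 15 min at room temperature with compound, then Ub-Rho substrate added at 150 nM final. Fluorescence (480/540 nm) read kinetically in 50 mM HEPES pH 7.8, 0.5 mM EDTA, 1 mM TCEP, 0.1 mg/ml BSA, 0.01% Tween-20.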

[17] = MultiTox-Fluor Cytotoxicity Assay - LYMP1-001 - Live Cells (AID 947);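 further: 0% = DMSO only and full inhibition = tetraoctylammonium bromide control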
[18] = qHTS assay for small molecule agonists of retinoid X receptor alpha signaling (AID 588544; calls by dose curve;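 on activation: 0% = DMSO basal wells and 100% = reference agonist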); conditions: HEK293T RXRa-UAS-bla, beta-lactamase reporter, 18 h; 530 nm emission
[19] = target: Retinoic acid receptor RXR-alpha (Homo sapiens) (UniProt P19793); experiment: as above
Chain of Retinoic acid receptor RXR-alpha (Homo sapiens) (P19793 whole entry, looked up): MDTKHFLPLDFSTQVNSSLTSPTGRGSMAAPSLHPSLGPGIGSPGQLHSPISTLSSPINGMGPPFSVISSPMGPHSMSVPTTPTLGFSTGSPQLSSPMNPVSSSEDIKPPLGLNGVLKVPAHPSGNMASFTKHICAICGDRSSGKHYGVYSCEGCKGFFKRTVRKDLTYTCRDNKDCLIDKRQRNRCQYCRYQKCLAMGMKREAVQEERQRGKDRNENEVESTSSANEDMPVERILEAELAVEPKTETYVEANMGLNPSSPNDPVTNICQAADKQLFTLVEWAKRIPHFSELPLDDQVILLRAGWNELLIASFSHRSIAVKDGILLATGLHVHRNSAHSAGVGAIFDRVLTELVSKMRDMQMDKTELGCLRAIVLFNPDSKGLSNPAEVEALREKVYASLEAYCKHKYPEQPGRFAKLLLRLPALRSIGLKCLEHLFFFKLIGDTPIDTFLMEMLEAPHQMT

[20] = qHTS assay for small molecule disruptors of the mitochondrial membrane potential - 1 hr assay (AID 651754; calls by dose curve; further: on the % scale 0 is the no-effect control and ±100 the full control effect; nearly all actives have a fitted effect of over 35% in size)
Outline: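 HepG2 cells, attached overnight at 37C, were exposed to compound or DMSO vehicle for 1 hr at 37C, 5% CO2, then stained with Mito-MPS dye for 30 min. Red aggregate versus green monomer fluorescence reports membrane potential.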

CN(C)C=O
inactive: Potency [1] | Potency [2] | Potency [3] | Potency [4] | Potency [5] | outcome [6] | outcome [7] | outcome [8] | activity change % (negative = inhibition) [9] -4.62% and -13.9% and 12% | Potency [10] | activation [11] -4.49% and -0.185% and 0.579% | outcome [12] | Potency [13] | Potency [14] | max response [15] 4.41% and 5.29% and 1.77%

COc1cccc(-c2nc(NCCN3CCOCC3)c3ccccc3n2)c1
inactive: Potency [16]

C=Cc1ccccc1Cl
-6.66%: max response [18]
inactive: Potency [1] | Potency [17] | Potency [2] | Potency [3] | Potency [4] | Potency [5] | outcome [6] | outcome [19] | outcome [8] | activity change % (negative = inhibition) [9] 9.88% | Potency [10] | activation [11] -0.152% | Potency [20] | outcome [12] | Potency [13] | Potency [14] | max response [15] 1.05%

O=[N+]([O-])c1cccc(Cl)c1Cl
inactive: Potency [1] | Potency [17] | Potency [2] | Potency [3] | Potency [4] | Potency [5] | outcome [6] | outcome [7] | outcome [19] | Potency [20] | outcome [12] | Potency [13] | Potency [14] | max response [15] -1.89% and -3.78%
6.35% and -11.4%: max response [18]

Nc1ccc(Cl)cc1Cl
inactive: Potency [1] | Potency [17] | Potency [2] | Potency [3] | Potency [4] | Potency [5] | outcome [6] | outcome [7] | outcome [19] | outcome [8] | activity change % (negative = inhibition) [9] -5.09% and -14.9% | Potency [10] | activation [11] -2.62% and -5.11% | Potency [20] | outcome [12] | Potency [13] | Potency [14] | max response [15] 2.63% and 1.63%
-10.9%: max response [18]

C=CCOC(=O)c1ccccc1C(=O)OCC=C
inactive: Potency [1] | Potency [17] | Potency [3] | Potency [4] | Potency [5] | outcome [6] | outcome [7] | outcome [19] | outcome [8] | activity change % (negative = inhibition) [9] -9.14% and 1.91% | Potency [10] | activation [11] -0.242% and -1.19% | Potency [20] | outcome [12] | Potency [13] | Potency [14] | max response [15] -2.3% and 1.03%
-9.89% and -14.8%: max response [18]
